Hit rate of the full screen: of about 31,000 sequences, about 1,400 (4.5%) were called active. The full list was thinned out, with actives kept by preference. A number with no mark means an inactive call.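 Rule for the calls: active = median seed-adjusted z-score above 1 or below -1; inactive = the rest.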
assay: Novel Modifiers of Survival Motor Neuron (SMN) Protein: Gene Identification via Genome-wide siRNA Screen; conditions: HEK293T SMN2-luciferase reporter, siRNA knockdown, 72 h; actives lie on both sides;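 note: luminescence tracks full-length SMN protein made from the SMN2 reporter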
From the text: Spinal muscular atrophy (SMA) is the most common neuromuscular autosomal recessive disorder and one of the leading genetic causes of infant death. SMA results from mutations inducing loss of function or deletion in the survival of motor neuron-1 gene (SMN1), leading to deficiency of the survival motor neuron (SMN) protein. Although a second nearly identical gene, SMN2, is retained in humans, its expression primarily produces an aberrantly spliced isoform that is largely unstable and quickly degraded. We performed a genome-wide RNAi screen using a cell-based reporter assay to identify genes and pathways that modulate SMN protein stability. The screen identified over 200 genes that led to the greatest increase or decrease in luciferase expression.
Using HEK293T cells stably expressing a luciferase reporter that combines the promoter and splicing based cassettes in tandem with the major portion of the native SMN2 cDNA with luciferase, we performed a genome-wide RNAi screen to identify modulators of SMN protein levels. Luciferase is expressed when full-length SMN protein is generated with luminescence signal proportional to SMN protein levels. Our luciferase-based reporter assay was used to screen Ambion Silencer Select Human Druggable Genome siRNA library (10418 genes, 3 unique siRNAs per gene) using lipid-based reverse transfection.
Briefly, 1 pmol of each siRNA was spotted to a well of a 384-well plate (Corning, Corning, NY) and 20 microL of serum-free DMEM containing […] of Lipofectamine RNAiMax (Life Technologies, Carlsbad, CA) was then added to each well. Transfected cells were maintained at 37 degrees C in 5% CO2 for 72 hours, 20 microL of ONE-Glo Reagent (Promega) was added to wells for luciferase quantification. Raw luminescence reads were normalized to Ambion(R) Silencer(R) Negative Control #2 siRNA, then log10 transformed. A robust statistical measure of median absolute deviation (MAD) to standardize siRNA activities from each screen. Common Seed Analysis was used to help prioritize clean hits as opposed to those appearing to arise from seed based off-target effects. Candidate modulators were defined as the genes having a MAD score greater than 1.0 or less than -1.0.

Going from GGAUAAUACAGAAGCAGAATT against SAP30BP to AGAUGUGAAGCUCAAAUUATT against ETV7, the median seed-adjusted z-score rises from -0.257 to -0.00772.

Compared with GGGAGUCUUUCUUCGGGAATT against ABCG1, CAUCAUCUCUGGAACUCUUTT against ALAS2 is higher in median seed-adjusted z-score: -0.609 for the first, -0.142 for the second.

Going from CCUAUUCCCGAAGCCGUUATT against PLAUR to AAUGGAACCUGUAAGUGUATT against GCN5L2, the median seed-adjusted z-score rises from -0.118 to 0.013.

Compared with GAAGGACCCAGAUCUCUUUTT against ADCK1, GAUCCUAUCUUACUAACCATT against IL7R is higher in median seed-adjusted z-score: -0.177 for the first, 0 for the second.

Compared with GGCUUAUUGGAGCUCUUAATT against CSE1L, CAAGAUCUCAAGAAAUUCATT against CDK2 is lower in median seed-adjusted z-score: 0.425 for the first, -0.347 for the second.

Going from GCAACGUGGACAUUGGUGATT against SOX10 to GUUCAUCUUGAUUCACAAATT against NOC4L, the median seed-adjusted z-score falls from -0.255 to -0.315.

Going from GGAUGGCCAUUGAAGGGAUTT against ECHDC2 to GGGACAGGCUGCAAAGAAATT against AARS2, the median seed-adjusted z-score falls from -0.0827 to -0.52.

Going from CGGCUGGGUCUGUACCAAATT against TLX2 to GGUCUUUGAUGCGAAGUUATT against DOCK2, the median seed-adjusted z-score rises from -0.182 to 0.151.

Compared with CAAACAUCCAUAUCUAUGATT against NMT1, CGCUAUCCCAAUCGCUUUATT against CYB5R1 is lower in median seed-adjusted z-score: 0.18 for the first, 0 for the second.

First: GCAAGGGUCUCGGAUUAUATT against TMPRSS12
Second: CUAUAGAUGUGAUCAGUGUTT against ZNF32
The median seed-adjusted z-score of the first is higher: 0.0961 for the first, 0.034 for the second.

First: UGAGGACAAGGAUUUGGAATT against EIF2S2
Second: AUAGUUGACUAUUCUGAAATT against CCL18
The median seed-adjusted z-score of the first is higher: 0.576 for the first, 0.169 for the second.

Compared with AUACGGCUCUAACAGAUUATT against DBI, AGAAGAUCGGAAUUCUUUATT against RGPD5 is lower in median seed-adjusted z-score: 0.0661 for the first, -0.0931 for the second.

Compared with GGCUUAGGAUGGAGACCUATT against TGDS, GUGUUUAAGGGCUUUUGAATT against CBR3 is higher in median seed-adjusted z-score: -0.196 for the first, 0.057 for the second.

Going from AACCCAUCGUUCCAUAUUATT against PPOX to GAGUAGCAGGAAAAACGAATT against SNX13, the median seed-adjusted z-score falls from 0.519 to 0.253.

Going from CCUAUGACAUGUUUCCAGATT against MAP4K2 to GCUAUAAGCCGAUAGUAGATT against 11-Sep, the median seed-adjusted z-score rises from -0.439 to -0.245.

First: GCUGGGCCGAGUACCUUAATT against PDX1
Second: GAAGUAAGUUUGUUGUAGATT against PGAP1
The median seed-adjusted z-score of the first is higher: 0 for the first, -0.272 for the second.

First: GCCGAACUAUCUGAGAAUATT against PCDH1
Second: GGGUUAAUGUUGAGGAAUUTT against NME7
The median seed-adjusted z-score of the first is lower: -0.514 for the first, -0.331 for the second.

First: CCUGAUUUCUUGUGAUACATT against DNAJC24
Second: GGACAUUUGCAUACUCCUATT against PPP1R14D
The median seed-adjusted z-score of the first is lower: -0.0166 for the first, 0 for the second.

Going from GCAUUUCGCCUGACCAUUATT against SENP1 to GAAUUGGAGUGAUUCGAAUTT against NETO2, the median seed-adjusted z-score falls from 0.625 to -0.136.

Going from GGAAGACUAUUGGAUAGAATT against ARHGAP18 to CACCAGAUCUACCAGUUCATT against ADM, the median seed-adjusted z-score rises from 0 to 0.65.

Going from GCCCUACAUGGUAAAUUCATT against GTDC1 to CCCAAGAACUGCUACGUCATT against SMPD2, the median seed-adjusted z-score falls from 0.2 to -0.406.

First: GAAACUUCCUAAGUCGAAATT against FAM57A
Second: CGUUCGGAAUAACUGAAAUTT against GNG7
The median seed-adjusted z-score of the first is higher: 0.0434 for the first, -0.205 for the second.

First: AGAACAACCGGAUUCGAGATT against LRRC52
Second: GCCUUUCAGUCAUCGCGCATT against PLXND1
The median seed-adjusted z-score of the first is higher: 0.118 for the first, -0.064 for the second.

Compared with GCUGGUCCCUUGGAUAAGATT against MED1, GAAACAGUGCUGAAGCCUUTT against RYBP is higher in median seed-adjusted z-score: -0.855 for the first, 0.831 for the second.

First: GGGAGGGCAUCAACAAGAATT against RGS19
Second: GGCUGCACAUAUACCUUAATT against RRN3
The median seed-adjusted z-score of the first is higher: 0.295 for the first, 0.0382 for the second.

First: GGAUAGUUUUUCGAAUUAATT against MYO9A
Second: GGUAAGGCCUUAUAAUGUATT against KHK
The median seed-adjusted z-score of the first is lower: -0.567 for the first, 0 for the second.

Going from GGAUAUCCGCCUUCACAGATT against BAG4 to CGAAGAAUCUUCCGAAGAATT against EIF2AK1, the median seed-adjusted z-score falls from 0.111 to -0.546.

First: GAAUGUAUCAGCUACCGAUTT against HYAL4
Second: GAAAGACUCUUACCAUUUUTT against SSBP4
The median seed-adjusted z-score of the first is lower: -0.236 for the first, 0.254 for the second.

GCAUUGGGAUGUACUUGUATT against LRP12 gave a median seed-adjusted z-score of 0.416.

For GGAAGAAACCAUUACAAUATT against SNAPC3, the median seed-adjusted z-score was -1.72 (active).
For GGUCAUGCAGAUUAUGUUATT against TUFM, the median seed-adjusted z-score was 1.07 (active).
For CCAUCGGAAUCUUGACGAATT against MX1, the median seed-adjusted z-score was -1.49 (active).
In the case of GAGUUCCUCUGGUCACUAUTT against TTC18, the median seed-adjusted z-score is reported as -1.15 (active).
For GCAUCGACGUGAUCACCAUTT against GPR26, the median seed-adjusted z-score was -1.33 (active).
With GCCCAAACUGAGUACAACUTT against PLA2G10 the median seed-adjusted z-score was 1.07 (active).
In the case of GAAAUACCCUAUUACCAAATT against MED26, the median seed-adjusted z-score is reported as -1.86 (active).
With GCAAUGAGAUGAACACCGATT against NPEPL1 the median seed-adjusted z-score was 1.12 (active).
With CGGUAUCACCGUUGAUGAATT against ARID1A the median seed-adjusted z-score was -1.14 (active).
With CCGUUUUGGUGAGUCAACATT against RANBP2 the median seed-adjusted z-score was 1.53 (active).
For UAAAGUUCUUUUAUCCAUUTT against UBE2D3, the median seed-adjusted z-score was 1.62 (active).
In the case of GGGAGAACGUGACCAUCUATT against ICAM5, the median seed-adjusted z-score is reported as -1 (active).
For CCACUAGCUGAUUACUAUATT against MED6, the median seed-adjusted z-score was -2.15 (active).
